Whole data set: some 81,000 sequences, median “one-hybrid fitness for binding NBS DNA” near -0.1, cut for the highest 2% near 0.36. Only a selection was taken, and the highest values are over-represented in it overall.
B1: Caulobacter ParB omega fusion; a variant is named by its letters at X, in order, B8GW30 (parent)
chain: MESVVVGEPGMSEGRRGLGRGLSALLGEVDAAPAQAPGEQLGGSREAPIEILQRNPDQPRRTFREEDLEDLSNSIREKGVLQPILVRPSPDTAGEYQIVAGERAWRAAQRAGLKTVPIMVRELDDLAVLEIGIIENVQRADLNVLEEALSYKVLMEKFERTQENIAQTIGKSXSHVANXMRLLXLPDEVQSYLVSGELTAXHARAIAAAADPVALAKQIIEGGLSVRETEALARKAPNLSAGKSKGGRPPRVKDTDTQALESDLSSVLGLDVSIDHRGSTGTLTITYATLEQLDDLCNRLTRGI

Variants of: B1
Assay: one-hybrid fitness for binding NBS DNA (the Noc-binding site; scaled: cognate 1, non-cognate 0); higher = stronger binding
Details: with NBS DNA site
Outline: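 Caulobacter ParB libraries with four specificity codons randomised were screened by bacterial one-hybrid selection in the E. coli USO strain, using a HIS3 reporter whose site lies 19 bp from the promoter. Selection ran for 48 hours at 37°C on M9 lacking histidine, with 0.1 mM IPTG and 5 mM 3-AT. Plasmids were Illumina-sequenced before and after selection, three replicate libraries were pooled, and variants with under 10 reads were dropped. Fitness is the log change in each variant's read ratio to wild type, rescaled against the cognate and non-cognate sites.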

one-hybrid fitness for binding NBS DNA, 0.493:
QQKQ

one-hybrid fitness for binding NBS DNA, 0.289:
RMWR

one-hybrid fitness for binding NBS DNA, 0.615:
RIRT

one-hybrid fitness for binding NBS DNA, 0.424:
RMYR

one-hybrid fitness for binding NBS DNA, 0.602:
RSRT

one-hybrid fitness for binding NBS DNA, 0.621:
RART

one-hybrid fitness for binding NBS DNA, 0.317:
QSDR

one-hybrid fitness for binding NBS DNA, 0.447:
QMGT

one-hybrid fitness for binding NBS DNA, 0.364:
FAFR

one-hybrid fitness for binding NBS DNA, 0.618:
QHNR

one-hybrid fitness for binding NBS DNA, 0.522:
QTSS

one-hybrid fitness for binding NBS DNA, 0.234:
QIDR

one-hybrid fitness for binding NBS DNA, 0.37:
QHSS

one-hybrid fitness for binding NBS DNA, 0.451:
FAFL

one-hybrid fitness for binding NBS DNA, 0.479:
RMGR
QINR

one-hybrid fitness for binding NBS DNA, 0.236:
RAWT

one-hybrid fitness for binding NBS DNA, 0.339:
RSLR

one-hybrid fitness for binding NBS DNA, 0.421:
QQRQ

one-hybrid fitness for binding NBS DNA, 0.365:
RRLH

one-hybrid fitness for binding NBS DNA, 0.312:
QMPT

one-hybrid fitness for binding NBS DNA, 0.253:
RMIR

one-hybrid fitness for binding NBS DNA, 0.435:
QKFR

one-hybrid fitness for binding NBS DNA, 0.433:
RMCR

one-hybrid fitness for binding NBS DNA, 0.392:
QMQT

one-hybrid fitness for binding NBS DNA, 0.736:
RMRR

one-hybrid fitness for binding NBS DNA, 0.449:
QCSS

one-hybrid fitness for binding NBS DNA, 0.303:
RSLS

one-hybrid fitness for binding NBS DNA, ≤ 0.2:
TCAG
QMGL
QMIN
QMQF
QMLN
QMLP
QMGM
HGKF
ARGT
PESN
MRTC
LKVF
YDRK
EANW
QHSP
QMSP
QHSH
QTSP
QPSS
QMSH
NGMI
PSRF
GSQF
RLMM
HSIS
RMPR
RMSP
RMRP
RMQF
RMQG
RMSN
RYMW
MSPG
AAPF
KVSV
SDKS
WSYG
SPGT
PNYD
KQNC
VKNL
FTGV
QSPF
TTVG
GWPD
RMAD
RMHM
RMGH
RMGN
RMLN
RMHF
LIKT
VQSV
DCSG
TPHH
LLVG
TAIG
HVIC
VVRW
RMNN
RMCN
RMCH
RMDR
NAAS
FAYR
FAAR
FAAL
FARL
MKNR
NTMM
VTYY
HWST
WHPR
RKLN
RPLR
VCVG
QFIL
QQAQ
QQSQ
QQVF
QQLQ
QQYQ
FDNG
NNAW
YMTS
GPQR
YAEG
QGWN
VMDS
LDDR
SESE
DLGS
RIPT
RERT
RFDT
RPRT
RFYT
PNYV
RQPS
SQNC
HISC
LSFT
TGSY
KYSS
CQDS
RSIT
RPYT
CPVW
KHGP
QYFN
QYAN
QYFS
QYAH
INHG
YKQS
TADE
RRLP
RPLS
RRLD
RCLH
GLNS
KRSF
ASNS
DKMS
HKVM
VYHT
KGST
WSCT
QKFH
QKAK
QKAH
QKFP
SYQK
QINN
QPDR
QHNP
QDDR
QSNP

one-hybrid fitness for binding NBS DNA, 0.201:
GQKR

one-hybrid fitness for binding NBS DNA, 0.46:
RMAR

one-hybrid fitness for binding NBS DNA, 0.416:
RCLR

one-hybrid fitness for binding NBS DNA, 0.503:
RMHR

one-hybrid fitness for binding NBS DNA, 0.62:
QSNR

one-hybrid fitness for binding NBS DNA, 0.468:
RMSR

one-hybrid fitness for binding NBS DNA, 0.336:
QHDR

one-hybrid fitness for binding NBS DNA, 0.366:
QYFR

one-hybrid fitness for binding NBS DNA, 0.309:
RMLS

one-hybrid fitness for binding NBS DNA, 0.456:
RFRT

one-hybrid fitness for binding NBS DNA, 0.266:
RCDT

one-hybrid fitness for binding NBS DNA, 0.223:
QMQY

one-hybrid fitness for binding NBS DNA, 0.395:
QMLT
QQVQ

one-hybrid fitness for binding NBS DNA, 0.431:
RMLR

one-hybrid fitness for binding NBS DNA, 0.221:
QTSN

one-hybrid fitness for binding NBS DNA, 0.34:
RIYT

one-hybrid fitness for binding NBS DNA, 0.23:
RRLN

one-hybrid fitness for binding NBS DNA, 0.402:
QMIT
QCDR

one-hybrid fitness for binding NBS DNA, 0.396:
RCLS

one-hybrid fitness for binding NBS DNA, 0.706:
RCRT

one-hybrid fitness for binding NBS DNA, 0.322:
RSYT

one-hybrid fitness for binding NBS DNA, 0.348:
RMFR

one-hybrid fitness for binding NBS DNA, 0.525:
RKLR

one-hybrid fitness for binding NBS DNA, 0.545:
RMNR

one-hybrid fitness for binding NBS DNA, 0.227:
RKLH

one-hybrid fitness for binding NBS DNA, 0.376:
QMSS

one-hybrid fitness for binding NBS DNA, 0.606:
RRLS
QKAR

one-hybrid fitness for binding NBS DNA, 0.411:
RMQR

one-hybrid fitness for binding NBS DNA, 0.517:
RCYT
QYAR

one-hybrid fitness for binding NBS DNA, 0.353:
QSSS
RAYT
